D2 PAM-1: positively modulates the human D2 dopamine receptor allosterically | P14416 | HEK293 T-REx D2, calcium flux, EC20 dopamine potentiation | potentiation, % at 10 µM | 340,000 compounds, 0.34% hits | AID 485347;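 active = potentiation over 3 SD above the plate norm, cut at about 30% in these data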; also: 0% is about no effect
Target sequence (P14416 whole entry, looked up): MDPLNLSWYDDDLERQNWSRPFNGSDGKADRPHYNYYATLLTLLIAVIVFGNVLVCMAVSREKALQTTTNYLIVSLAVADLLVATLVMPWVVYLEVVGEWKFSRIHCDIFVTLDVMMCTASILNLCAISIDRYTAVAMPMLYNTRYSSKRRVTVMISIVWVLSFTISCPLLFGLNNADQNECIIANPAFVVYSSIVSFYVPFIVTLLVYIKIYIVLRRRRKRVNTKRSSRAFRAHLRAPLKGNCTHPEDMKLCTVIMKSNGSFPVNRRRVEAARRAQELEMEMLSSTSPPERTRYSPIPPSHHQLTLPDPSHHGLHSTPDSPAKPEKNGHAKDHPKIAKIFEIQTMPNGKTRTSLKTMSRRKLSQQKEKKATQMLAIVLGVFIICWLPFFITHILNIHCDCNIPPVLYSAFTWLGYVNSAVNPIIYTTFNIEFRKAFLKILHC
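Calcium flux readout, no-wash dye, 1 read/s. Inducible HEK293 Trex D2 line, overnight 30 C. Compound alone 180 s (agonist flags), then EC20 dopamine, another 180 s to score potentiation.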
D2 antagonist: antagonizes the human D2 dopamine receptor; HEK293 TREx D2 cells, calcium flux, dopamine EC80; inhibition, % at 10 µM; 340,000 compounds, 2% hits; in the data active = inhibition above about 30%; inactive = below that, where a call was filed; also: 0% is about no effect
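Compounds are added to dye-loaded, induced HEK293 T-REx cells coupled to calcium release via D2; after a 3 min kinetic read an EC80 dopamine stimulus is given and fluorescence is recorded for 3 more min.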
D2 PAM-2: positive allosteric modulators of human D2 dopamine receptor; AID 624464; P14416; DiscoveRx D2 beta-arrestin cells, luminescence, 90 min; 100% = 57 uM dopamine signal; 360,000 compounds, 0.23% hits; potentiation, % (concentration not given with the values); in the data active = potentiation above about 50%; inconclusive = mostly about 30% to 49%
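PathHunter beta-arrestin assay in DiscoveRx D2 cells. Compounds were added with an EC20 of dopamine (50 nM final) for 90 min at 37 deg C. Luminescence was read 1 h after detection reagent, with 57 uM dopamine as the EC100 control.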
D2 ag-1: activates the human D2 dopamine receptor; DiscoveRx PathHunter D2 beta-arrestin, luminescence, 90 min; 100% = 57 uM dopamine signal; activation, % (concentration not given with the values); 360,000 compounds, 0.084% hits; in the data active = activation above about 40%; inconclusive = between about 15% and that limit
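DiscoveRx PathHunter D2 beta-arrestin cells (2,100/well) attached overnight, then compound-stimulated 90 min at 37 C in HBSS/10 mM HEPES/0.1% Tween-20 buffer; beta-galactosidase complementation read by luminescence after 1 h at ambient temperature. Dopamine 57 uM final (EC100) as control.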
D2 ag-2: agonists of human D2 dopamine receptor | P14416 | HEK293 T-REx D2 cells, calcium flux agonist mode | activation, % at 2 µM | 340,000 compounds, 0.53% hits;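 active = activation over 3 SD above normal in the single-dose calcium agonist read, cut at about 30% in these data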; also: 0% is about no effect
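In this primary screen, compounds producing a positive calcium signal within 180 s of addition to tetracycline-induced, force-coupled HEK293 Trex D2 cells are flagged; cells are dye-loaded with a no-wash calcium kit beforehand.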
* = called active by the depositor; ? = inconclusive; · = no result shown. An excerpt weighted towards active compounds, which were near 2.4% of everything screened.

SMILES | D2 PAM-1 | D2 antagonist | D2 PAM-2 | D2 ag-1 | D2 ag-2
CCOC(=O)Cn1c(=O)c2c(nc(N3CCOCC3)n2C)n(C)c1=O | 1.2 | 38.7* | -3.1 | 0.4 | 0.4
CCCCCCCNC(=O)COc1ccc2c(c1)C(=O)CC(C)(C)O2 | 7.1 | 29.5 | -13.1 | -1.4 | -0.5
C#CCOCCOCCOCCNc1nc(N2CCN(C(=O)[C@H](C)n3cc(CCCN=C(N)N)nn3)CC2)nc(N2CCN(C(=O)[C@H](CCCCN)n3cc(CCCC)nn3)CC2)n1 | -2.4 | 31.0* | · | · | 0.2
O=C(CN1CCc2ccccc21)NC(=O)NC1CCCCC1 | -16.0 | 32.6* | -12.8 | -3.3 | -0.5
O=C(CCC1CCCC1)N1CCc2c([nH]c3ccccc23)C1c1ccc(Cl)cc1 (stereo not given) | -10.6 | · | · | · | 1.0
CC(C)(C)C1(c2ccccc2)NC(=O)N(CC(=O)N2CCOCC2)C1=O (stereo not given) | -17.4 | 43.8* | 9.8 | 1.9 | 0.4
COc1cc(/C=N/Nc2nc(C)cc(C)n2)ccc1OC(=O)c1ccco1 | 8.5 | -1.7 | -9.5 | 2.1 | -0.5
Cc1ccc(-c2nn3c(C)nnc3c3ccccc23)cc1S(=O)(=O)NCC(C)O (stereo not given) | -0.2 | · | · | · | -0.1
c1ccc(Cn2c[n+](Cc3ccccc3)cn2)cc1 | -5.6 | 43.1* | -5.0 | -2.8 | 0.5
CCCNC(=O)NCCc1c(C)[nH]c2ccccc12 | 6.9 | -0.7 | -4.1 | 4.8 | 0.2
CCOC(=O)c1cc(S(=O)(=O)N2CCN(c3ccccc3OC)CC2)[nH]n1 | 1.7 | · | · | · | -0.5
Cn1cccc1-c1cc(C(=O)N/N=C/c2ccc(Cl)cc2)[nH]n1 | -19.6 | 35.0* | -8.1 | 3.2 | -1.0
CC1CCc2cc(F)ccc2N1S(=O)(=O)c1ccc(Cl)nc1 (stereo not given) | -5.5 | 35.4* | 2.5 | -0.4 | -1.4
O=C(c1ccc2noc(-c3ccccc3)c2c1)N1CCN(c2ccccc2)CC1 | -3.9 | -3.2 | 71.9* | ? | 0.4
COc1cccc(C(C(=O)NC2CCCC2)N(CCC(C)C)C(=O)CCC(=O)Nc2cc(C)on2)c1 (stereo not given) | -3.5 | -18.5 | -3.3 | -0.8 | 1.0
Cc1cc(OCCCCCN2CCCC2)ccc1Cl | -16.6 | 58.8* | -4.5 | -7.5 | 1.2
O=C(NCc1cccs1)C(=O)NCC(c1ccco1)N1CCN(c2ccccc2)CC1 (stereo not given) | -8.7 | 2.9 | -11.8 | 9.5 | 11.2
Cc1oc(-c2ccc(F)cc2F)nc1CN1CCN(C(=O)c2ccco2)CC1 | · | · | -11.1 | -0.3 | ·
CCOC(=O)N1CCN(C(=O)c2cc(C)no2)CC1 | 30.1* | 20.6 | -2.3 | -3.1 | 0.3
COc1ccc(-c2noc(CN(C)S(=O)(=O)c3ccc(Cl)cc3)n2)cc1OC | 45.5* | 0.2 | 10.2 | 2.2 | 0.7
COC(=O)NCC(c1ccc2c(c1)OCO2)N1CCN(c2ccccc2)CC1 (stereo not given) | 1.7 | -15.6 | -19.2 | 0.9 | 6.5
Cc1cc[n+](CC(=O)N2CCCc3ccccc32)cc1 | -19.3 | 38.8* | -11.1 | 2.5 | -1.3
O=C(c1ccc2c3c(cccc13)CC2)C1CCCN(C(=O)c2cc[n+]([O-])cc2)C1 (stereo not given) | -0.3 | 11.3 | -1.8 | -3.4 | 0.2
COc1ccc(C(CCN2CCN(c3ccccc3)CC2)c2c(O)cc(OC)cc2OC)cc1 (stereo not given) | -29.3 | 79.6* | -26.4 | 0.4 | 0.9
CCOC(=O)N1CCN(CCC(=O)Nc2ccccc2OC)CC1 | -5.9 | 50.0* | -12.1 | -1.0 | 2.3
SMILES | D2 PAM-1 | D2 antagonist | D2 PAM-2 | D2 ag-1 | D2 ag-2
CC(C)OCCCn1c(SCC(N)=O)nc2c(sc3ccccc32)c1=O | 12.2 | · | · | · | 1.2
Cc1ncc([N+](=O)[O-])n1Cc1cccc2ccccc12 | 8.1 | 9.2 | -4.3 | -1.3 | -2.3
O=C(N1CCN(c2ccccc2)CC1)C(F)(F)C(F)F | -10.0 | 5.5 | -17.9 | 5.1 | 20.7
Cc1ccc(C(=O)NCc2ccccc2CN2CCCC2)cc1S(=O)(=O)N1CCOCC1 | -27.9 | 51.5* | -31.5 | -1.2 | -0.4
O=C(CN1CCc2ccccc2C1)Nc1ccc(F)cc1 | 7.3 | -5.7 | -2.6 | 1.4 | 0.2
CN(CC1CCN(CCc2cccc(C(F)(F)F)c2)CC1)C(=O)c1ccc(F)cc1F | -24.8 | 64.5* | -3.1 | -2.0 | 0.3
S=c1[nH]nc(C2CCCCC2)n1/N=C/c1ccccc1 | -5.5 | -10.2 | -7.4 | -9.8 | -0.4
CC12CCC3C(CCC4CC(O)CCC43C)C1CC(O)C2 (stereo not given) | · | · | 2.5 | -2.0 | ·
O=C(CSc1ccc2nc(-c3ccccc3)cn2n1)Nc1cccc(F)c1 | 6.7 | · | · | · | -0.2
COc1ccccc1N1CCN(CCCCN2C(=O)c3ccccc3C2=O)CC1 | · | · | -34.7 | -6.9 | ·
CC1CC(C)CN(CC(O)COC2CC(C)CC(C)(C)C2)C1 (stereo not given) | · | · | -24.1 | -5.1 | ·
Nc1ccc(/C=C/C(=O)c2cccs2)cc1 | -27.2 | 59.6* | -2.1 | 1.4 | 25.7
COc1ccc(OCCN2CCN(C(=O)c3ccc(OC(F)F)c(OC)c3)CC2)cc1 | 11.5 | -3.9 | 0.8 | 3.5 | 11.5
Nc1nonc1-c1nc2ccccc2n1CC(=O)N1CCN(c2ccc(F)cc2)CC1 | 49.5* | -30.4 | -10.6 | 0.8 | 0.6
CCCc1cc(=O)[nH]c(SCC(=O)N2c3ccccc3CC2C)n1 (stereo not given) | · | · | 9.6 | 2.3 | ·
COc1cccc(-c2nc(CS(=O)CC(=O)N3CCN(c4cccc(C(F)(F)F)c4)CC3)c(C)o2)c1 (stereo not given) | -1.4 | · | · | · | -1.0
CCc1cc2c(cc3c(=O)n(CC(=O)NC(C)c4ccccc4)ncn32)s1 (stereo not given) | 11.4 | · | · | · | 0.0
CCc1ccc(NC(=O)C(=O)NCCc2sc3nc(-c4ccc(OC)cc4)nn3c2C)cc1 | -8.9 | · | · | · | -0.2
C/C(=N\OCc1cccc(C(=O)O)c1)c1ccc(Cl)cc1 | 8.1 | 55.7* | 0.4 | -1.3 | 0.0
COc1ccccc1NS(=O)(=O)c1ccc(NN=C2CCCC2)c([N+](=O)[O-])c1 | 2.7 | 34.4* | 15.1 | 0.3 | -0.8
O=C(NC(=S)Nc1nc2c(s1)CCCC2)c1ccccc1 | -17.6 | 34.8* | -17.5 | -1.5 | 3.7
Cc1ccc(C(C(=O)NC2CCCCC2)N(CCCN2CCOCC2)C(=O)c2snc(C(N)=O)c2N)cc1 (stereo not given) | -18.0 | 49.2* | -18.9 | -3.0 | 0.3
COc1ccc(-c2c(-c3ccccc3)c(C(=O)C(=O)NCCCN(C)C)n3ccc4cc(OC)c(OC)cc4c23)cc1OC | -23.7 | 48.3* | -15.8 | -2.5 | 0.4
CC(C)(C)OC(=O)N1CCC(c2c(C(=O)NCc3cccs3)cnn2-c2ccc(F)cc2F)CC1 | 2.3 | · | · | · | -2.5
COc1ccccc1C(=O)NCc1ccc2c(c1)CCN2C(=O)c1ccncc1 | 3.1 | · | · | · | 0.6
